In all, about 68,000 compounds went through this assay and about 2,700 (4%) showed an effect of 50% or more. The sample as a whole holds a higher share of strong results than the screen did.

The test deals with Plasmodium berghei. The test can be described thus: Screen against P. berghei liver stage (PbLuc), transformed with Luciferase, at 2uM. The class given is functional, HepG2. The settings on record: tested at 2 uM.
As to `CS(=O)(=O)N1CCCC(Cc2ccnc(Nc3ccccn3)c2)C1` (stereo not given), the INHIBITION came out at 3.38%.
In the case of `O=C(c1ccccc1)N1CCN(CC2CCOc3ccccc3C2)CC1` (stereo not given), the INHIBITION stood at 1.88%.
In the case of `CC(C)(C)N1CC(C(=O)NCc2noc(Cc3ccccc3)n2)CC1=O` (stereo not given), the INHIBITION stood at 50.63%.
With `COCCc1noc(CNC(=O)C2CC(=O)N(C(C)(C)C)C2)n1` (stereo not given) the figure was -28.97%; with `CCN1CC(C(=O)NCc2noc(Cc3ccccc3)n2)CCC1=O` (stereo not given), -17.86%.
Take `CCn1nc(CC(C)C)cc1C(=O)NCc1c(C)cc(C)nc1OC`: the INHIBITION amounted to 39.16%.
With `Cc1noc2nc(C3CCN(Cc4ccccn4)CC3)cc(C(F)F)c12` the figure was -32.4%; with `C/C(=C\c1ccccc1)CN1CCCC(c2nnc3n2CCNCC3)C1` (stereo not given), 36.51%; with `O=C(NCCNc1cnccn1)c1scnc1Cl`, -6.71%.
As to `O=c1[nH][nH]cc1-c1ccnc(NCCc2cccnc2)n1`, the INHIBITION was 7.4%.
Consider `CC(NC(=O)Cn1cc(-c2ccccc2)cn1)C1CC1` (stereo not given), for which the INHIBITION came out at 35.65%.
For the molecule `CC(C)NC(=O)Cn1cc(-c2ccccc2)cn1`, the INHIBITION is listed as -42.92%.
With `CCC(CC)NC(=O)Cn1cc(-c2ccccc2)cn1` the figure was -9.17%.
For the molecule `CCCNC(=O)Cn1cc(-c2ccccc2)cn1`, the INHIBITION is on record as -14.11%.
To `Cc1ccc(-c2cnn(CC(=O)NC(C)C)c2)cc1` belongs 72.31%.
Turning to `CNC(=O)NC(=O)Cn1cc(-c2ccccc2)cn1`, the INHIBITION stood at 54.92%.
To `O=C(c1ccco1)N1CCOCC2(C1)CN(c1ccccc1)C(=O)CO2` (stereo not given) belongs 16.48%; to `NCC1CCN(C2CCN(c3ccc(-c4ccco4)cc3)CC2)C1` (stereo not given), 74.44%.
With `COc1ccccc1CCN1CCCC(CN(C)Cc2ccc(C)o2)C1` (stereo not given) the figure was -4.64%; with `CCN(CC)CCn1ccnc1-c1cccc(C#N)c1`, 15.2%.
Turning to `COc1ccc(S(=O)(=O)Cc2cc(C)on2)cc1`, the INHIBITION was 21.24%.
With `Cc1ccc(CCNC(=O)Cn2nc(C)n(Cc3ccccc3)c2=O)o1` the figure was -9.48%; with `CCCOc1cc(C)ccc1NC(=O)N(C)Cc1cnn(C)c1`, -31.72%; with `Cn1nc(C(=O)N2CCOCC2)cc1C(=O)Nc1ncc(Cl)cc1Cl`, -47.52%.
Turning to `CCCc1nn(C2CCCN(C(C)C)C2=O)c(=O)o1` (stereo not given), the INHIBITION is reported as 58.69%.
To `COCC(Nc1ncnc2sc(C(=O)O)c(C)c12)c1ccnn1C` (stereo not given) belongs -1.87%; to `CCc1noc(-c2ccc(SCC(=O)O)nc2)n1`, 47.9%; to `Cc1ncc(CN(C)C(=O)Nc2ccc(CN3CCOC3=O)cc2)s1`, 10.61%.
To `O[C@]12CCNC[C@H]1CN(c1ccnc3ccccc13)CC2` belongs 16.35%; to `CC(C)[C@H]1CN(c2cnccn2)C[C@@H]1NC(=O)C1(C#N)CCOCC1`, 2.3%; to `CC(C)Nc1cccc(CNC(=O)N2CCC(N3CC=CC3)C2)c1` (stereo not given), 58.34%.
With `CN1CCN(C(=O)NC2CCCC2)Cc2cccnc21` the figure was 11.87%.
Take `CN(C)CC(=O)N1CCOCC2(C1)CN(c1ccccc1)C(=O)CO2` (stereo not given): the INHIBITION is 17.78%.
With `OC[C@H]1CN(Cc2c(Cl)cncc2Cl)C[C@H]1CN1CCCCCC1`, the INHIBITION is -34.9%.
With `CNS(=O)(=O)c1ccc(C(=O)NCc2ccnc(OC)c2)cc1` the figure was 27.44%; with `COCCNC(=O)N1CCN(C(C)C(=O)NC(C)C)CC1` (stereo not given), 21.22%; with `O=C(c1ccc2nncn2c1)N1CCCCC1Cn1cccn1` (stereo not given), 39.47%.
To `CC1CN(Cc2cccnc2)CCN1c1ccc2nncn2n1` (stereo not given) belongs -68.26%; to `CN(C)[C@@H]1CN(C(=O)Cc2ccsc2)[C@@H]2CCCO[C@H]12`, 16.63%; to `CCNc1ncc(C(=O)NCc2ccc3nsnc3c2)cn1`, 86.69%.
With `CN(CCc1ccccn1)C(=O)c1cccs1` the figure was 24.64%.
For the molecule `CC(C)Nc1cccc(CNC(=O)N2CCCC2)c1`, the INHIBITION was -24.87%.
With `Cc1cc(C)n(CC2CCCN2CC(=O)Nc2nncs2)n1` (stereo not given) the figure was 37.08%; with `CC(NC(=O)Cn1cccn1)c1ccc2c(c1)OCCCO2` (stereo not given), 51.21%.
With `Cc1ncc(CNC(=O)CCc2cccc(F)c2)c(C2CCCN2C)n1` (stereo not given) the figure was 7.21%; with `CC(c1cccc(-c2cn(Cc3ccoc3)nn2)c1)N(C)C` (stereo not given), 28.62%; with `COc1ccc(CN2CCN(CC3CC3)[C@@H]3CS(=O)(=O)C[C@@H]32)cc1O`, 7.93%.
In the case of `Cc1ccc(C(=O)N(Cc2cccc(F)c2)C2CC2)c(=O)[nH]1`, the INHIBITION was found to be 63.46%.
Take `CCOc1ccc2[nH]c(=O)c(CN3CCN(S(N)(=O)=O)CC3)cc2c1`: the INHIBITION is 43.05%.
To `Cc1cc(CN(C)C(=O)CN2CCCC2=O)no1` belongs 51.36%; to `O=S(=O)(NCCn1ccc(-c2cccs2)n1)C1CC1`, -49.59%.
To `O=C(Cn1cc(C(=O)O)ccc1=O)Nc1ccc(F)cc1Cl` belongs -5.95%; to `Cc1ccc(C(=O)N(Cc2ccc(F)cc2F)C2CC2)c(=O)[nH]1`, 20.76%; to `O=C1COC2(COCCN(c3cnccn3)C2)CN1c1cccc(F)c1` (stereo not given), 50.81%.
`CC1CN(Cc2nccn2C)CCN1c1ccc2nncn2n1` (stereo not given): the INHIBITION amounted to 3.9%.
With `Cc1cc(C(=O)NCC2COCc3c(C)nnn3C2)no1` (stereo not given) the figure was 14.39%.
As to `Cn1ncc2c(N[C@@H]3C[C@H]4CC[C@@H]3C4)nc(-c3ccncc3)nc21`, the INHIBITION was 67.85%.
With `Cc1nc(C(C)Nc2nc3c(s2)c(C)nn3C)n[nH]1` (stereo not given) the figure was 5.48%.
With `CS(=O)(=O)NC(=O)c1cnc2c(cnn2C2CCCC2)c1` the figure was 64.35%.
`CN(Cc1noc2c1CCCC2)C(=O)C1CCOc2ccccc2C1` (stereo not given): the INHIBITION was 8.89%.
With `Cn1cc(CN2CCOC(c3cccc(-c4cccc(F)c4)n3)C2)cn1` (stereo not given), the INHIBITION came to 53.16%.
With `Cc1nc(C2CCCN(C(=O)c3ccc(Cl)cn3)C2)no1` (stereo not given) the figure was -29.54%; with `CCCOCCN1CCC2(CC1)CC(=O)N(Cc1cc(F)cc(F)c1)C2`, 7.13%; with `CC(C(=O)NCc1ccc(N2CCN(C)CC2)nc1)n1cccn1` (stereo not given), 23.16%.
With `CCNC(=O)[C@@H]1C[C@@H](NC(=O)c2cccn2C)CN1CCCSC` the figure was 29.89%.
With `CC(=O)c1cc(C(=O)NC2(c3ccccc3)CCC2)n(C)c1` the figure was 10.43%.
On to `CC(=O)N(Cc1noc(C)n1)C1CCN(Cc2ncc(C(C)C)o2)C1` (stereo not given), for which the INHIBITION was 8.06%.
With `Cc1noc(CN(C)c2nc(-c3ccco3)nc3c2CCN(C)CC3)n1` the figure was 18.14%; with `Cc1cc(S(=O)(=O)Nc2onc(C)c2C)sc1C`, 36.28%.
To `CCC(C(=O)NC(C)(C)C)n1ccc2ncccc2c1=O` (stereo not given) belongs 8.09%; to `Cc1cc(CNC2(CO)CCOCC2)ccc1Br`, 51.08%; to `COC(=O)c1ccc(CNC(=O)Nc2ccc(=O)n(C)c2)cc1`, -18.09%.
As for `NCC1(c2cccc(C(F)(F)F)c2)CCCC1`, the INHIBITION is given as 23.45%.
Regarding `CCc1nc(C2CCCN2C(=O)c2c[nH]c(C)n2)no1` (stereo not given), the INHIBITION came to -72.93%.
To `O=C(CCN1CCCCC1)N1CCC(Cc2ccc(CO)cc2)C1` (stereo not given) belongs 50.61%; to `CCC(O)Cn1nc(CCSC)nc1-c1ccc2[nH]ccc2c1` (stereo not given), 20.45%; to `CCc1cc(NCCNC(C)=O)nc(N2CCCC2)n1`, -36.65%.
With `Cc1ncc2c(n1)CN(Cc1nc(-c3ccsc3)oc1C)CC2` the figure was 31.05%; with `CCCc1nc(C)c(C(=O)NS(=O)(=O)c2ccc(C#N)cc2)s1`, 55.63%; with `CC(C)c1cc(NC(=O)CN2CCCC2Cn2cncn2)on1` (stereo not given), -98.79%.
With `Cc1ccc(CN2Cc3c(C(=O)N(C)C)nn(C)c3C2)s1` the figure was -35.2%; with `O=C1CN(C(=O)c2cc3c(F)cc(Br)cc3[nH]2)CCN1`, -10%; with `COc1cc(NC(=O)c2ccc(C)cc2C)c(C(=O)N(C)C)cc1OC`, 26.48%.
Take `Cc1nnc(C2Cc3ccccc3CN2Cc2ncc(Cl)n2C)o1` (stereo not given): the INHIBITION stood at 27.59%.
Turning to `CN(CC(=O)Nc1ccccc1C(=O)NC1CC1)Cc1ccccc1Cl`, the INHIBITION was determined as 19.66%.
To `Cc1cc(C[C@@H]2COC[C@@H]2NC(=O)CCN2Cc3ccccc3C2)on1` belongs 14.1%; to `Cc1ccc2c(c1)OC(C)CN2C(=O)c1c[nH]c(C)cc1=O` (stereo not given), -33.29%.
Consider `CCOC(=O)CSc1ccc(-c2nc(C)no2)cn1`, for which the INHIBITION is 70.75%.
In the case of `O=C([C@@H]1COC[C@H]2CN(C3CCOCC3)C[C@H]21)N1CCCO1`, the INHIBITION is on record as 35.15%.
To `CCc1ncncc1C(=O)N1CCCN(Cc2ccc(C#N)cc2)CC1` belongs 68.24%; to `Cn1ccnc1CN(CCO)C(=O)c1cnc2ccccc2c1`, 29.71%.
To `COCC(=O)N1CCn2c(COc3cccnc3)cnc2C1C` (stereo not given) belongs -28.81%; to `COCc1cncc2c1CCN(C(=O)c1ccoc1C)C2`, 34.02%; to `Cn1nc(Br)c2c(NCCCS(N)(=O)=O)ncnc21`, -5.61%.
On to `COc1ccc(-c2nnsc2C(=O)N2CCSCC2)cc1`, for which the INHIBITION is recorded as -20.55%.
With `Cc1nsc(NC(=O)N2CCC(C(C)(C)O)CC2)n1` the figure was -0.55%; with `CNS(=O)(=O)c1ccc(CNC(=O)Nc2cn[nH]c2)cc1`, 2.07%; with `CC(NC(=O)c1ccc(Cl)cc1)c1nnc(SCC(N)=O)n1C` (stereo not given), 14.46%.
To `CCC(C(=O)NC(C)(C)C)n1cccc(OC)c1=O` (stereo not given) belongs 56.16%; to `O=C(c1ccoc1)N1CC[C@H]2OCC[C@@]2(COc2ncccc2F)C1`, 30.79%; to `c1cnc(N2C[C@H]3CCN(CCN4CCCC4)C[C@H]3C2)cn1`, -27.22%.
To `CCCS(=O)(=O)N1CCN(c2ccnc(N3CCCCC3)n2)CC1` belongs 5.38%; to `Cc1nn(C)c(N(C)C)c1CNC(C)COc1ccc(F)cc1F` (stereo not given), 25.03%.
For `CCc1nc(-c2ccc(NC(=O)N3CCOCC3)cc2)no1`, the INHIBITION turned out to be -52.23%.
To `O=C(O)c1c(-c2ccncc2)ncc2c1CCN(C1CCOC1)C2` (stereo not given) belongs -80.9%.

Source of the values: ChEMBL document CHEMBL4513216, “Probing the Open Global Health Chemical Diversity Library for Multistage-Active Starting Points for Next-Generation Antimalarials” (ACS Infect Dis, 2020).
